D1 antag = human D1 dopamine receptor antagonism; P21728; HEK293 TREx D1 cells, calcium flux, dopamine EC80; active compounds read low; activity change, negative = inhibition, % at 10 µM; 3.2% of 360,000 active; AID 504652; in the data active = activity change below about -30%; also: % is scaled to controls: 0 for no effect and ±100 for the full control effect
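Compound effects on dopamine-evoked calcium signalling were measured in tetracycline-induced HEK293 Trex D1 cells. Dopamine at EC80 followed a 180 s compound pre-read, and fluorescence was tracked kinetically for 180 s more.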
D1 ag = agonists of human D1 dopamine receptor. P21728. 1% of 360,000 active. AID 504660. activation, % at 2 µM. HEK293 T-REx D1 cells, calcium flux, agonist mode; also: 0% is about no effect
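Tetracycline-induced HEK293 TREx D1 cells, force-coupled to calcium signalling, were dye-loaded with a no-wash calcium kit. Compound was pin-added after a 10 s baseline. Fluorescence was read kinetically at 1 cycle/s for 180 s, with calcium rises flagged as agonism.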
D1 PAM = potentiators of human D1 dopamine receptor | 0.036% of 360,000 active | AID 504651 | P21728 | potentiation, % at 10 µM | HEK293 TREx D1 cells, calcium flux, dopamine EC20 potentiation; in the data active = potentiation above about 30%; also: 0% is about no effect
TRHR ag = agonists of human TRH receptor; AID 493084; activation, % at 2 µM; 0.18% of 360,000 active; TRHR cells, calcium flux fluo-8, FDSS agonist mode; P34981; also: 0% is about no effect
Target sequence (P34981 whole entry, looked up): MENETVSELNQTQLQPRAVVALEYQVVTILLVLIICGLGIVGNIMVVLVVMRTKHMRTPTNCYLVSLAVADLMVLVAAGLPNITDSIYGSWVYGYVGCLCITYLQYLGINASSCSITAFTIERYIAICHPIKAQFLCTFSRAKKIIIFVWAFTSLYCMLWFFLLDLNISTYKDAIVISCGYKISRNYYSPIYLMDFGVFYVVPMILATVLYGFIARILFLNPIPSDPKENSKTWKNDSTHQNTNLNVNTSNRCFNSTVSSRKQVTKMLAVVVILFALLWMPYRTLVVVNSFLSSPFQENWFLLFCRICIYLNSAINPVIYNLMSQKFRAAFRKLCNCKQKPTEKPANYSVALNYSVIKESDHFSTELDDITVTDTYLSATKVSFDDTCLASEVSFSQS
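Fluo-8-loaded TRHR cells; 10 s baseline, compound added, kinetic Ca2+ fluorescence read 1/s, agonist mode.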
TRHR PAM = allosterically enhances the human TRH receptor; TRHR cells, fluo-8 calcium fluorescence, EC20 TRH enhancement; enhancement, % at 2 µM; P34981; AID 493056; 0.66% of 360,000 active; in the data active = enhancement above about 30%; also: 0% is about no effect
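Enhancer read-out: after compound pinning and an initial kinetic agonist-mode read, an EC20 of TRH (10 nM final) was injected and fluo-8 calcium signal (Ex 480/Em 530) followed at 1 s/cycle for 100 cycles in TRHR-expressing cells.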
Active calls of the source: *; ! = not active in a repeat. The list is not random: actives were taken first. Their share in the collection is about 4.6%. Rule as the data show it, unless noted: active = activation above about 30%; inactive = the rest.

Results for N#Cc1c(N)nc(SCc2ccncc2)c(C#N)c1-c1cccs1 ?
D1 antag: -34*; D1 ag: 4; D1 PAM: -4; TRHR ag: 0; TRHR PAM: -3

What do the screens show for `COc1cc2oc3ccccc3c2cc1N(CC(=O)N(C)C)S(=O)(=O)c1ccccc1`?
D1 antag: -5; D1 ag: 1; D1 PAM: 0; TRHR ag: 1; TRHR PAM: -7

Results for CCc1ccc(-n2nc(CO)c(C(=O)NCCCCc3ccccc3)n2)cc1 ?
D1 antag: 13; D1 ag: 2; D1 PAM: 2; TRHR ag: 2; TRHR PAM: 1

Results for CCOC(=O)[C@@H]1[C@H]2COc3ccccc3[C@H]2N2C(=O)N(c3ccc(OC)cc3)C(=O)[C@]12C ?
D1 antag: 7; D1 ag: 5; D1 PAM: -2; TRHR ag: 0; TRHR PAM: 0

Results for CCOC(=O)Cn1c(=O)cc(C)c2c(C)nn(-c3cccc(F)c3)c21 ?
D1 antag: -8; D1 ag: 19; D1 PAM: -2; TRHR ag: -1; TRHR PAM: 1

What do the screens show for `Cc1cccc(C(=O)NC(=S)Nc2ccccc2C(F)(F)F)c1`?
D1 antag: 7; D1 ag: 8; D1 PAM: -3; TRHR ag: 0; TRHR PAM: 32*

What do the screens show for `Cc1ccc(C)c(NC(=O)CSc2cn(CC(=O)N3CCCCC3)c3ccccc23)c1`?
D1 antag: 5; D1 ag: 5; D1 PAM: 2; TRHR ag: 0; TRHR PAM: 6

Results for CCc1noc(C)c1C(=O)N1CCN(S(=O)(=O)c2ccc(C)cc2)CC1 ?
D1 antag: -15; D1 ag: 1; D1 PAM: -1; TRHR ag: 0; TRHR PAM: -3

What do the screens show for `Cc1ccccc1Nc1nc(N)c(C(=O)c2ccccc2Cl)s1`?
D1 antag: -48*; D1 ag: 95*; D1 PAM: -3; TRHR ag: 0; TRHR PAM: 4

What do the screens show for `CCc1ccc(C(=O)N2CCC(c3nc(-c4ccc(S(=O)(=O)N5CCCC5)cc4)no3)CC2)cc1`?
D1 antag: -10; D1 ag: 1; D1 PAM: 3; TRHR ag: 0; TRHR PAM: 5

Results for COc1cc(NC(=O)COc2ccc(Cl)cc2)ccc1-c1cc2ccccc2oc1=O ?
D1 antag: -41*; D1 ag: 2; D1 PAM: 0; TRHR ag: 0; TRHR PAM: 21

What do the screens show for `O=C(Nc1cccc(Cl)c1)c1cc(S(=O)(=O)N2CCC3(CC2)OCCO3)ccc1F`?
D1 antag: -2; D1 ag: -1; D1 PAM: 4; TRHR ag: 1; TRHR PAM: 7

Results for Cc1cc2ccc3ccccc3c2cc1CN(C)C ?
D1 antag: -43*; D1 ag: 15; D1 PAM: -5; TRHR ag: 3; TRHR PAM: 11

What do the screens show for `Cn1cc(C(=O)N2CCc3ccccc3C2)c(=O)c2cc(S(=O)(=O)N3CCOCC3)ccc21`?
D1 antag: -6; D1 ag: -2; D1 PAM: 0; TRHR ag: 1; TRHR PAM: 7

How did CCC(C)(C)NC(=O)C(c1ccc(C)cc1)N(Cc1cccnc1)C(=O)c1csnn1 (stereo unspecified) do in these assays?
D1 antag: -63*; D1 ag: -1; D1 PAM: -25; TRHR ag: 0; TRHR PAM: 4

Results for O=C(c1ccc(COc2ccccc2Cl)o1)N1CCN(Cc2ccc3c(c2)OCO3)CC1 ?
D1 antag: 9; D1 ag: 2; D1 PAM: -2; TRHR ag: 0; TRHR PAM: 8

How did CCOC(=O)Cn1c(=N)n(CCOc2ccc3ccccc3c2)c2ccccc21 do in these assays?
D1 antag: 5; D1 ag: 32*; D1 PAM: -10; TRHR ag: 1; TRHR PAM: 2

How did Cc1nn(C)cc1C=NCCOCc1ccccc1 do in these assays?
D1 antag: -32*; D1 ag: 1; D1 PAM: -6; TRHR ag: 0; TRHR PAM: -4

What do the screens show for `O=C(Nc1nnc(S(=O)(=O)N2CCCCC2)s1)c1cccc(Br)c1`?
D1 antag: -5; D1 ag: 30*; D1 PAM: -4; TRHR ag: 1; TRHR PAM: -1

Results for O=C(Nc1ccc(F)c(Cl)c1)C1CCCN(S(=O)(=O)c2cccc3nsnc23)C1 (stereo unspecified) ?
D1 antag: -11; D1 ag: -1; D1 PAM: 2; TRHR ag: 2; TRHR PAM: -7
